Only some compounds are listed: those with a hit (about 3.5% of all), similar ones and a draw of the others.
Pf apPOL block – Pf-apPOL DNA polymerase inhibition | Recombinant Pf-apPOL, molecular beacon fluorescence, 1.5 h | AID 1794808 | 0.25% of 210,000 active | inhibition, % at 10 µM
mHTT-CaM PPI inh – inhibitors of human mutant huntingtin-calmodulin interaction | AID 1671202 | P42858 | AlphaScreen His-mHTT/GST-CaM binding, luminescence | inhibition, % at 15 µM | 3.6% of 190,000 active
Each line names hits and unclear results; the compound was inactive in the other large screens; ! = not confirmed by another sample. Cut-off read from the data, not from the text of the source: active = inhibition above about 50%; inactive = the rest.

CCOc1ccc(C2Oc3c(cc(Br)cc3OC)C=C2[N+](=O)[O-])cc1OC (centres undefined)	none
O=C(NCc1ccccc1)c1ccc2c(c1)NC(=O)C1CCCN21 (centres undefined)	none
CCOc1ccc(NC2=CC(=NS(=O)(=O)c3ccc(OCC)cc3)c3ccccc3C2=O)cc1	mHTT-CaM PPI inh 75.0
Cn1cc(CCC(=O)NCc2ccco2)c2ccccc21	none
CN1CCCn2nc(C3CCN(C(=O)NCCc4ccccc4)CC3)cc2C1=O	none
COc1ccc(N2C[C@H](C)[C@@H](CC(=O)Nc3ccc(Br)cc3)C2=O)cc1	none
N#CC1=C(N)Oc2n[nH]c(-c3cccs3)c2C1c1cccs1 (centres undefined)	none
CC(=O)N1CCN(CC(=O)N2N=C(c3ccc(C)cc3)CC2c2ccc(C)cc2)CC1 (centres undefined)	mHTT-CaM PPI inh 71.2
COC(=O)Oc1ccc2c(=O)c(-c3ccccc3Cl)coc2c1	mHTT-CaM PPI inh 61!
CCc1cc2c(=O)c(-c3ccc4c(c3)OCCO4)c(C)oc2cc1OCC(=O)OC	Pf apPOL block 55
CC(C)CN1CCn2cc(C(=O)N3CCN(c4ccccc4F)CC3)nc2C1	none
CCOc1ccc(C2(c3ccc(O)cc3)CCCCC2)cc1	mHTT-CaM PPI inh 86
CN(C)c1ncncc1N1CCC(C(=O)N2CCC(Cc3ccccc3)CC2)CC1	mHTT-CaM PPI inh 50
COc1cc(/C=C2\C(=O)NC(=O)N(c3cccc(C)c3)C2=O)cc(OC)c1O	none
Cc1ccc(C2=NN(C(=O)CN3CCOCC3)C(c3ccc(C)cc3)C2)cc1 (centres undefined)	mHTT-CaM PPI inh 62.3
O=C(CCn1c(N2CCCC2)nc2ccccc2c1=O)Nc1ccccc1	none
COc1ccc(C2CC(=O)Nc3n[nH]c(-c4ccc(Cl)cc4)c32)cc1OC (centres undefined)	none
c1ccc(N2CCN(c3ccccc3)C2c2cccnc2)cc1	mHTT-CaM PPI inh 58
O=C(NNC(=O)C(F)(F)Sc1ccccc1)c1ccsc1	Pf apPOL block 54 (no result: mHTT-CaM PPI inh)
CCc1noc(-c2cccnc2N2CCCN(Cc3cc(C)ccc3C)CC2)n1	none
COc1ccc(OC)c(NC(=O)C(C(C)C)N2C(=O)c3ccccc3C2=O)c1 (centres undefined)	none
O=S(=O)(c1ccc(F)c(Cl)c1)N1CCN(S(=O)(=O)C2CC2)CC1	none
Clc1cccc(-c2nc(-c3ccccc3Cl)no2)c1	none
CCN(CC)CCC(c1ccc2c(c1)OCO2)c1c(OC)cc(OC)c2c(C)cc(=O)oc12 (centres undefined)	none
Cc1ccc(Cl)cc1N(C)C(=O)C1CCN(c2cc(=O)n(C)c(=O)n2C)CC1	mHTT-CaM PPI inh 50
COc1ccc(-n2nc(C(=O)Nc3ccccc3C(F)(F)F)c3ccccc3c2=O)c(OC)c1	none
Cc1ccc(-c2noc(-c3ccc(NCc4ccc(N(C)C)cc4)nc3)n2)cc1	none
COc1cc(Cl)cc(/C=C2\C(=O)NN(c3cccc(Cl)c3)C2=O)c1O	mHTT-CaM PPI inh 58
Fc1ccc(Nc2nc(-c3ccc(Cl)cc3)cs2)cc1	mHTT-CaM PPI inh 70.8
Cc1cccc(C(=O)Nc2c(C)nc3sccn3c2=O)c1	none
Cn1nc(-c2nc(-c3cccc(F)c3)no2)c2c1CCN(C(=O)c1ccc(F)cc1)C2	none
CCN(CC)c1cc2c(c3c1ccn3C)C1CCC2C1 (centres undefined)	none
CCn1cc(CN2CCC(c3nc(C4CC4)n[nH]3)CC2)cn1	none
COc1ccc(NC(=O)NC(=O)N(C2CCCCC2)S(=O)(=O)c2ccccc2)c(C)c1	none
CCOC(=O)Oc1ccc2c(=O)c(Oc3ccccc3Cl)coc2c1	none
Cc1cc(C)n2nc(SCC(=O)Nc3cccc(Cl)c3)nc2n1	none
Clc1nc(NCCN2CCOCC2)nc(Nc2ccc(I)cc2)n1	none
Clc1nc(C(Cl)(Cl)Cl)nc2ccccc12	mHTT-CaM PPI inh 100
COc1ccc(CC(=O)N2CCc3c(c(C(=O)NCc4ccccc4)nn3C)C2)cc1	mHTT-CaM PPI inh 60.9
Cc1cccc(C2SC(=O)NC3=C2C(=O)c2ccccc23)c1 (centres undefined)	none
O=C(Nc1cccc(Cl)c1)c1ccc([N+](=O)[O-])cc1Cl	none
COc1ccc2c(c1)-c1cc(Cl)ccc1S(=O)(=O)N2C(C)=O	mHTT-CaM PPI inh 87
CC/C(O)=C(/C#N)c1nc2ccccc2[nH]1	none
O=C(Cc1cccs1)Nc1ccc(F)c(F)c1F	none
COc1ccc(-c2nnc(NC(=O)CCCS(=O)(=O)Cc3ccccc3)o2)c(OC)c1	none
CC1CC(=O)N(c2ccc(N3CC4(C)CC3CC(C)(C)C4)c([N+](=O)[O-])c2)C1=O (centres undefined)	none
Cc1cc(O)c(C=Nc2cc(Cl)ccc2O)cc1C	mHTT-CaM PPI inh 52
O=C(CCC(=O)N1CC2CCCN2c2ccccc21)NCCN1CCCC1 (centres undefined)	mHTT-CaM PPI inh 68
